Laboratory results published in PubChem BioAssay AID2314 (National Center for Advancing Translational Sciences (NCATS), 2010).
Screen size: about 300,000 compounds; about 37,000 (12%) were called active. The sample holds actives, similar compounds and a random draw of the others, so the mix is not that of the screen. Rule as the data show it: active = max response mostly above about 13% (no sharp cut-off); inactive = mostly below about 14%.

assay: Cycloheximide Counterscreen for Small Molecule Inhibitors of Shiga Toxin; conditions: cell reporter, cycloheximide protein synthesis inhibition counterscreen; hits give high values; also: read at 38.3 µM for the half of the compounds with a filed dose; 0% is about no effect

| Compound | max response |
| --- | --- |
| CC(C(=O)NC1CCS(=O)(=O)C1)N1C(=O)/C(=C/c2ccc(Cl)cc2)SC1=S (configuration not stated) | 16.6% (inactive) |
| CCOc1cc(/C=C2\SC(N3CCCC(C)C3)=NC2=O)ccc1O (configuration not stated) | 36.5% (active) |
| CCOC(=O)/C(C#N)=C\c1c(C)cc(C)c(COC(C)=O)c1C | 0.938% (inactive) |
| Cc1c(C=O)c2ccccc2n1CCOc1ccccc1 | 11.4% (inactive) |
| COc1ccc(C(=O)CC2C(=O)N(C)C(=O)N(C)C2=O)cc1 | 4.98% (inactive) |
| COc1cc(OC)c(NS(=O)(=O)c2cn(C)cn2)cc1Cl | -0.545% (inactive) |
| O=C(c1ccncc1)c1ccc([N+](=O)[O-])cc1 | -4.87% (inactive) |
| O=C(c1ccc(F)cc1)n1c(=S)nc2ccccn21 | 53.4% (active) |
| CC(=O)NC(CC(=O)Nc1nc(-c2ccccc2)c(C(C)=O)s1)c1ccccc1 (configuration not stated) | -6.12% (inactive) |
| COC(=O)c1ccc(NC(=O)Nc2ccc(C)cc2)cc1 | 25.1% (active) |
| CC(=O)c1c(C)oc2ccc(NS(=O)(=O)c3ccccc3)cc12 | -4.79% (inactive) |
| COc1ccc(C(=S)Nc2ccccc2)cc1 | 37.3% (active) |
| C=CCn1c(=O)c(C(=O)Nc2ncccc2O)c(O)c2ccccc21 | 0.679% (inactive) |
| Cc1ccc(-c2cc(C(=O)N3CCC4(CC3)OCCO4)no2)cc1 | 24.4% (active) |
| O=c1onc(-c2c(F)cccc2F)n1-c1ccccc1Cl | -4.66% (inactive) |
| O=C(N/N=C/c1ccc([N+](=O)[O-])o1)c1cn(-c2ccccc2)nc1-c1ccc(F)cc1 | 10.8% (inactive) |
| O=C(O)c1ccc(NS(=O)(=O)c2ccc3c(c2)C(=O)c2cc(S(=O)(=O)Nc4ccc(C(=O)O)cc4)ccc2-3)cc1 | 12.6% (inactive) |
| CC(=O)c1c(C)[nH]c(C(=O)OCC(=O)Nc2cc(S(=O)(=O)N3CCCCC3)ccc2C)c1C | -1.55% (inactive) |
| CCOC(=O)/C(C#N)=C/c1cn(CCC(=O)O)nc1-c1ccc(Br)cc1 | -0.95% (inactive) |
| COCc1cc(C)nc2sc(C(=O)NC3CCCCC3)c(N)c12 | 11.4% (inactive) |
| COc1ccc(CSc2nnnn2-c2ccc(O)cc2)cc1F | -3.78% (inactive) |
| Cn1cc(C(=O)NCc2ccccc2F)cn1 | -3.82% (inactive) |
| CCc1ccc(Oc2coc3cc(OC(=O)c4cc5ccccc5oc4=O)ccc3c2=O)cc1 | 12% (inactive) |
| CC(C)NC(=O)N1CCN(c2ccncc2S(=O)(=O)N2CCCCC2)CC1 | 0.305% (inactive) |
| Cc1ccc(NC(=O)C(=O)NCc2ccc(/C=N/NC(=O)c3c(C)nc4cc(C)ccn34)o2)cc1 | 6.74% (inactive) |

| Compound | max response |
| --- | --- |
| CCCCNC(=S)N/N=C1\CCCCc2ccccc21 | -5.15% (inactive) |
| CCc1ccc(/C=N/NC(=O)c2ccc(OC3CCCC3)cc2)s1 | 12.2% (inactive) |
| O=C(CN1CCN(c2ncc(C(F)(F)F)cc2Cl)CC1)Nc1ccc2c(c1)OCO2 | 2.27% (inactive) |
| COc1ccc(CNC(=O)[C@H](Cc2c[nH]c3ccccc23)NC(C)=O)cc1OC | -3.86% (inactive) |
| O=C(Nc1ccc(C(=O)NCc2ccccc2Cl)cc1)C1=CSCCO1 | 31.9% (active) |
| CCOC(=O)C1CCCN(C(=O)COc2ccc(N(C)S(=O)(=O)c3ccc(C)cc3)cc2)C1 (configuration not stated) | -3.78% (inactive) |
| Cc1cc(S(=O)(=O)c2cc3ccc(O)c(C)c3oc2=O)ccc1F | -4.92% (inactive) |
| Cc1cccc(C(=O)Nc2ccccc2N2CCN(c3ccc(F)cc3)CC2)c1 | -0.148% (inactive) |
| O=C(Cc1ccc(F)cc1)N/N=C/c1ccc2c(c1)OCO2 | 14.7% (inactive) |
| O=C(CSc1nc(C2CC2)nc2ccccc12)Nc1cccc(O)c1 | -1.26% (inactive) |
| CC(=O)c1cccc(S(=O)(=O)N2CCC(n3nnc4cc(F)ccc43)CC2)c1 | -0.975% (inactive) |
| COc1ccc(C(=O)NC2CCN(C(=S)NCCc3ccccc3)CC2)cc1 | -2.31% (inactive) |
| Cc1sc2ncn(CC(=O)NCCCC(=O)N(C)Cc3ccccc3)c(=O)c2c1C | 0.104% (inactive) |
| CC(=O)NC(CC(=O)Nc1cccc(S(=O)(=O)N2CCCC2)c1)c1ccccc1 (configuration not stated) | -2.18% (inactive) |
| COC(=O)c1cc(S(=O)(=O)NCC2CCN(Cc3ccc(Cl)cc3)CC2)cn1C | -2.79% (inactive) |
| COc1ccc(-c2nnc3n2CCCCC3)cc1 | -0.714% (inactive) |
| Cc1ccccc1Nc1c(-c2ccccc2)nc2ncccn12 | -1.21% (inactive) |
| Cn1c(=NC(=O)c2ccco2)sc2cccc(F)c21 | 72.9% (active) |
| COc1ccc(NC(=O)Nc2cccc3cccnc23)cc1 | 55.8% (active) |
| CCN(CC)CCN1C(=O)C2C(C(=O)Nc3ccc(Br)cc3)C3C=CC2(O3)C1C(=O)NC1CCCCC1 (configuration not stated) | -5.6% (inactive) |
| O=c1c2cc([N+](=O)[O-])ccc2nc2n1CCC2 | -3.29% (inactive) |
| COCCCNC(NC(=O)c1ccc(C)cc1)C(Cl)(Cl)Cl (configuration not stated) | 0.737% (inactive) |
| CCOCc1nnc(NC(=O)CCC2CCCCC2)s1 | 9.52% (inactive) |
| Cc1ccc(C(=O)N(CN2CCCC2=O)c2ccc(F)cc2)cc1 | 11.4% (active) |
| COc1ccc(CC(=O)Nc2ccc3c(c2)CCC3)cc1S(=O)(=O)N1CCOCC1 | 1.02% (inactive) |

| Compound | max response |
| --- | --- |
| CC(C(=O)NC1CCCCC1)N1C(=O)c2cccc3cccc1c23 (configuration not stated) | 11.1% (inactive) |
| CC1CCC(NC(=O)CN(C)S(=O)(=O)c2ccc3c(c2)c(=O)n(C)c(=O)n3C)CC1 (configuration not stated) | -2.52% (inactive) |
| CC(=O)CCS(=O)(=O)c1ccc(C)c(C)c1 | 27.6% (active) |
| CCC(C)(C)NC(=O)C(c1ccc(O)cc1)N(C(=O)Cn1nnc2ccccc21)c1ccc(NC(C)=O)cc1 (configuration not stated) | -2.51% (inactive) |
| O=C(CCS(=O)(=O)c1ccc2c(c1)NC(=O)CS2)NCc1ccccc1Cl | -3.16% (inactive) |
| Cc1cc(C(=O)N/N=C/c2ccccc2[N+](=O)[O-])c(C)o1 | 35% (active) |
| Cc1ccc(N)cc1-n1c(C)ccc1C | 23.9% (active) |
| Cc1c(CNCCc2ccccc2)c(C(=O)O)c(C)n1-c1ccccc1 | 12.6% (active) |
| CC(C)(C)OC(=O)NNc1c2ccccc2nc2ccccc12 | 11.3% (active) |
| CCCCNC(=S)NNC(=O)c1cc(C)on1 | -1.9% (inactive) |
| Brc1ccccc1CN1CCC(Cc2ccccc2)CC1 | -0.443% (inactive) |
| COc1ccc([C@H]2[C@H](C(C)=O)N3N=Cc4ccccc4C3C23C(=O)OC(C)(C)OC3=O)cc1 (some centres not stated) | 12.2% (inactive) |
| CC1=C/C(=N\OS(=O)(=O)c2ccccc2)C=CC1=O | 35% (active) |
| Cc1nonc1C1CCCN1C(=O)c1cc(COc2cccc(C(F)(F)F)c2)on1 (configuration not stated) | 27.6% (active) |
| CCN(CC)S(=O)(=O)c1ccc(N2CCCC2)c(NS(=O)(=O)c2cccs2)c1 | -6.15% (inactive) |
| CC(C)CN(Cc1c(O)ccc2c(=O)c(-c3ccccc3)coc12)CC(C)C | 8.57% (inactive) |
| Cc1nc2ccccc2cc1C(=O)N/N=C/c1ccc([N+](=O)[O-])cc1 | -1.28% (inactive) |
| CC(=O)c1cccc(NC(=S)N2CCCC2)c1 | 0.199% (inactive) |
| COCC(=O)Nc1ccc(Br)cc1 | -0.947% (inactive) |
| Cc1cccc(NC(=O)C(C)N2C(=O)C3C4CC(C(Br)C4Br)C3C2=O)c1 (configuration not stated) | -1.4% (inactive) |
| COc1ccc(Cc2nnc(SC)[nH]c2=O)cc1 | 4.91% (inactive) |
| O=C(O)c1ccccc1C(=O)NC1=NN(c2ccccc2)CC1 | -1.86% (inactive) |
| Cc1cc(C)c2nc(N(CCN(C)C)C(=O)/C=C/c3cccs3)sc2c1 | -3.7% (inactive) |
| CSCCC(NC(=O)COc1ccccc1)C(=O)Nc1ccc(C)cc1 (configuration not stated) | 4.05% (inactive) |
| OCCNCCOc1ccc(Cl)c(Cl)c1 | -2.06% (inactive) |

| Compound | max response |
| --- | --- |
| COCCn1c(SCC(=O)N2CCCCCC2)nc2c(c1=O)SCC2 | 4.66% (inactive) |
| O=C(NC1CCN(C(=S)Nc2ccc(Cl)cc2)CC1)C1CCCCC1 | -3.84% (inactive) |
| CN(C)c1cc(-c2ccc(F)cc2)oc(=O)c1Cl | 2.21% (inactive) |
| CCc1ccc(C2N3CC4([N+](=O)[O-])CN2CC([N+](=O)[O-])(C3)C4(C)C)cc1 (configuration not stated) | -2.16% (inactive) |
| O=S(=O)(NC1CC1)c1ccc2c3c(cccc13)CC2 | -1.96% (inactive) |
| COc1ccc(NS(=O)(=O)c2cc3c(cc2C)N(C(C)=O)CCO3)cc1 | -2.57% (inactive) |
| COc1ccc(NC(=O)CSc2nc(SC)ns2)c(OC)c1 | 42.1% (active) |
| CCOC(=O)c1c(NC(=O)C2CCN(S(=O)(=O)c3ccc(Cl)cc3)CC2)sc2c1CCCC2 | 25.4% (active) |
| Cc1nc(NC(=O)C2CCCCC2)sc1C | 40.1% (active) |
| CCn1cc(CN2CCN(CC(C)(C)C)C(CCO)C2)c2ccccc21 (configuration not stated) | -2.82% (inactive) |
| Cc1nc(C)c(C(=O)Nc2ccc(C)c(F)c2)o1 | 5.75% (inactive) |
| COc1cccc(NC(=S)NCc2ccco2)c1 | 18.2% (active) |
| O=c1[nH]c(=S)n(C2CC2)c(O)c1/C=N/N1CCOCC1 | -4.88% (inactive) |
| CCOc1ccc(C(=O)Nc2ccc(S(=O)(=O)Nc3cc(C)on3)cc2)cc1 | -5.61% (inactive) |
| CCCNC(=S)N1CCC(NC(=O)c2ccc(OC)cc2)CC1 | -1.83% (inactive) |
| O=C(N/N=C\c1cccnc1)c1cc(-c2ccccc2)nc2c(Cl)cccc12 | -2.05% (inactive) |
| CCc1nc2nc(C)c(NS(=O)(=O)c3ccc4c(c3)CCCC4)c(=O)n2[nH]1 | 1.61% (inactive) |
| Cc1[nH]c2ccccc2c1/C=N/NC(=O)CNC(=O)c1ccc2c(c1)OCO2 | -0.0106% (inactive) |
| CCN(CC(=O)Nc1ccc(Cl)c(S(=O)(=O)N(C)C)c1)Cc1nc2ccccc2c(=O)[nH]1 | -3.17% (inactive) |
| c1cnc(Nc2nc(-c3ccc4ccccc4c3)cs2)nc1 | 42.5% (active) |
| COc1ccc(N2CCN(CCNC(=O)Nc3cc(Cl)ccc3Cl)CC2)cc1 | -4.73% (inactive) |
| O=c1cc(Cl)c2ccccc2n1-c1ccccc1 | -3.75% (inactive) |
